Screens from PubChem BioAssay.
MPTP block: permeability transition pore inhibition; isolated mouse mitochondria, Ca2+ swelling absorbance, 30 min; inhibition, % at 10 µM; 1.4% of 360,000 active;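 active means inhibition of 50% or more, scaled per plate between neutral and stimulator controls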
tim10-1 inh: inhibits growth of tim10-1 mutant yeast | S. cerevisiae tim10-1 ts strain growth, BacTiter-Glo, 24 h | inhibition, % at 20 µM | 2.2% of 330,000 active;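 active means inhibition of at least 40%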;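 further: mutant grown at 25 °C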
TIM10 inh: growth inhibitors of TIM10 yeast strain | AID 463195 | inhibition, % at 10 µM | 1.4% of 330,000 active | S. cerevisiae TIM10 strain growth, BacTiter-Glo luminescence, 24 h;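 active means inhibition of 40% or more at the single tested concentration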;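 further: wild-type TIM10 isogenic control strain grown at permissive 25 °C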
Mdm2 MdmX PPI: human Mdm2/MdmX binding inhibition. O15151+Q00987. SaOS-2 split-luciferase Mdm2/MdmX complementation, luminescence. inhibition, % at 8 µM. 3% of 330,000 active;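 active means inhibition of at least 50% at 8 µM in the primary screen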
Target sequence (O15151 whole entry, looked up): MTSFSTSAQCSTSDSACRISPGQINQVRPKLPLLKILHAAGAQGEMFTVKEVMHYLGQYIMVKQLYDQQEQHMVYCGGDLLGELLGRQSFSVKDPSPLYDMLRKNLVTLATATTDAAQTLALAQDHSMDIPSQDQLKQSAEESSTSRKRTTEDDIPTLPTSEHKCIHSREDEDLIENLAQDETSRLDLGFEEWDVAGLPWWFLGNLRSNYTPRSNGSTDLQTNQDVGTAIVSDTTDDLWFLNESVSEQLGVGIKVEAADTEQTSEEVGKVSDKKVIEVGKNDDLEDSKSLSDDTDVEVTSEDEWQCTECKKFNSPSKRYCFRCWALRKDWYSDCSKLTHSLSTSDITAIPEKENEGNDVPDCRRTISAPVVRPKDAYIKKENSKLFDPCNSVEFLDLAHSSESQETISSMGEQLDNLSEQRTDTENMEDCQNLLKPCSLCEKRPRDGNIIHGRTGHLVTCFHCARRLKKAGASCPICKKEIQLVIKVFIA
Target sequence (Q00987 whole entry, looked up): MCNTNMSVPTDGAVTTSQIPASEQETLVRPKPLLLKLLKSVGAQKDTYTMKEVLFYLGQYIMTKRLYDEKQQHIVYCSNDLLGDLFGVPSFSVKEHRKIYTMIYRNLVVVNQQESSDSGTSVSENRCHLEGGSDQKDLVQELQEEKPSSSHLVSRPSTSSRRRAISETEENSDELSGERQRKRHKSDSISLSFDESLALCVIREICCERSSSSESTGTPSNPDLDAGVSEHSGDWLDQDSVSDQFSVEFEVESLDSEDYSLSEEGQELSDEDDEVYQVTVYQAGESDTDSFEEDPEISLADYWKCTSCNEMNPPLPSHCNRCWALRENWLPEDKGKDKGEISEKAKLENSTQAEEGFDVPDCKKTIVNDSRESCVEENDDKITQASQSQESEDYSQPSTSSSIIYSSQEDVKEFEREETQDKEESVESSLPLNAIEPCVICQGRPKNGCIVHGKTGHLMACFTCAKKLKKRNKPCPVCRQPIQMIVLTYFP
tim23-1 inh: tim23-1 yeast growth inhibition; 1.3% of 330,000 active; AID 463212; S. cerevisiae tim23-1 growth, BacTiter-Glo luminescence, 24 h; inhibition, % at 20 µM;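 active means growth inhibition of the mutant yeast at or above 50%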;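 further: temperature-sensitive mutant grown at 25 °C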
tim10-1 conf: tim10-1 yeast growth inhibition, confirmed; shares compounds with tim10-1 inh; S. cerevisiae tim10-1 ts strain growth, BacTiter-Glo, 24 h; inhibition, % at 20 µM; 56% of 7,400 active; AID 463213;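 active means inhibition of yeast growth at or above a set limit in either of two repeat tests at 20 µM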;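 further: tim10-1 mutant grown at permissive 25 °C to find synthetic lethal compounds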
tim10 confirm: confirmation of TIM10 yeast growth inhibitors; shares compounds with TIM10 inh; S. cerevisiae tim10 strain growth, BacTiter-Glo luminescence, 24 h; 63% of 4,600 active; inhibition, % at 10 µM; AID 463215;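 active means inhibition of yeast growth at or above a set limit in either of two replicates at 10 µM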; further: this counterscreen used the strain with wild-type TIM10
tim23-1 conf: tim23-1 yeast growth inhibition, confirmed; shares compounds with tim23-1 inh; S. cerevisiae tim23-1 growth, BacTiter-Glo luminescence, 24 h; inhibition, % at 20 µM; 83% of 4,400 active; AID 463218;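 active means inhibition above about 39% in either of two replicate wells at 20 µM, limit read from the data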;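 further: temperature-sensitive tim23-1 mutant grown at 25 °C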
Mdm2 MdmX conf: human Mdm2/MdmX binding inhibition, confirmed. AID 489028. 55% of 10,000 active. shares compounds with Mdm2 MdmX PPI. inhibition, % at 8 µM. luminescent assay; in the data active means inhibition above about 40%
FLuc counter: counter-screen for Mdm2/MdmX inhibitors: full-length luciferase | shares compounds with Mdm2 MdmX PPI | SaOS-2 full-length luciferase counterscreen, luminescence | inhibition, % at 8 µM | 77% of 6,200 active | AID 504607;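 active means mean inhibition at 8 µM reaching about 37%, which flags the compound as non-specific, limit read from the data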;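 further: p53-null SaOS-2 cells with luciferase driven by a doxycycline-inducible promoter; compound on cells about two nights before reading with doxycycline added after day one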
Rh123 counter: membrane potential counter-screen of mitochondrial pore inhibitors; shares compounds with MPTP block; isolated mitochondria, Rhodamine 123 fluorescence; AID 624504; inhibition, % at 10 µM; 78% of 5,000 active; in the data active means inhibition above about 22%
Large screens that a line does not name were inactive (follow-up assays come after a bar, where shown). Rows were chosen to be rich in hits. Some 6.3% of all compounds tested hit in one or more screens of this group.

C/C(=N\OCC(=O)N/N=C/c1ccccc1)c1cccs1	none
COc1ccc(Cl)cc1NC(=S)NCCSc1ccc(C)cc1	MPTP block 82, tim10-1 inh 49 | tim10-1 conf 40 | Rh123 counter 81
COc1cc(OC)cc(-c2nnc(Nc3nc4c(F)cccc4s3)o2)c1	none
CCc1nc(SCc2nc3ccccc3[nH]2)c2oc3ccccc3c2n1	MPTP block 69, tim10-1 inh 40 | tim10-1 conf inactive | Rh123 counter 82
CCCc1[nH]c2ccc(C#N)cc2c1CCC	MPTP block 69, tim10-1 inh 53 | tim10-1 conf 33 | Rh123 counter 86
CC(N=c1ccccn1C(=O)Nc1cccc(C(F)(F)F)c1)c1ccco1 (stereo unspecified)	MPTP block 90, tim10-1 inh 41 | tim10-1 conf 33 | Rh123 counter 84
C[C@@H]1CN([C@@H](C)CO)C(=O)c2cccc(NC(=O)Nc3ccccc3)c2O[C@H]1CN(C)C(=O)Nc1cccc2ccccc12	none
CN(C)S(=O)(=O)Oc1cccc(C(=O)Nc2ccc(Cl)c(Cl)c2)c1	MPTP block 96, tim10-1 inh 57, TIM10 inh 49 | tim10-1 conf 44 | tim10 confirm 65 | Rh123 counter 91
Cc1ccc(O)c(-c2cc(C(=O)Nc3ccc(S(=O)(=O)N4CC(C)OC(C)C4)cc3)[nH]n2)c1 (stereo unspecified)	none
Cc1ccc(O)c(-c2cc3ccccc3[nH]2)c1	MPTP block 53, tim10-1 inh 53, TIM10 inh 46 | tim10-1 conf 40 | tim10 confirm 47 | Rh123 counter 49
Cc1c(O)cc2n(c1=O)-c1ccc(Cl)cc1C2(C)C	none
C/C(=N/Nc1ccc([N+](=O)[O-])cc1)c1ccc(C)cc1C	MPTP block 65, tim10-1 inh 42 | tim10-1 conf inactive | Rh123 counter 60
CC(C)(C)OC(=O)N1CCC[C@H]1c1nnc(SCc2ccccc2Cl)o1	none
Fc1cccc(Cc2c(-c3cccc(Cl)c3)nc3c(Cl)cc(C(F)(F)F)cn23)c1	none (no result: tim10-1 inh, TIM10 inh, Mdm2 MdmX PPI, tim23-1 inh)
NC(=S)n1[nH]c(-c2ccc([N+](=O)[O-])cc2)c(N=Nc2cccc(Cl)c2)c1=O	MPTP block 90, tim10-1 inh 41, Mdm2 MdmX PPI 97 | tim10-1 conf 43 | Mdm2 MdmX conf 91 | FLuc counter 40 | Rh123 counter 70
Cc1cc(NC(=S)Nc2ccccc2)ccc1Br	MPTP block 71, tim10-1 inh 41 | tim10-1 conf inactive | Rh123 counter 79
CC1=C(C)/C(=N\OS(=O)(=O)c2ccccc2)C=CC1=O	MPTP block 109, tim10-1 inh 94, TIM10 inh 95, Mdm2 MdmX PPI 95, tim23-1 inh 50 | tim10-1 conf 93 | tim10 confirm inactive | tim23-1 conf 94 | Mdm2 MdmX conf 84 | FLuc counter 53 | Rh123 counter 99
COc1ccc(-c2cc(=O)n(-c3ccc([N+](=O)[O-])cc3)[nH]2)cc1	MPTP block 97, tim10-1 inh 50, Mdm2 MdmX PPI 55 | tim10-1 conf 38 | Mdm2 MdmX conf inactive | Rh123 counter 71
N#Cc1cccc(NC(=O)CSc2cccc[n+]2[O-])c1	none
O=[N+]([O-])c1ccc(NC(=S)NCCc2ccccc2)cc1	MPTP block 87, tim10-1 inh 67, TIM10 inh 59, tim23-1 inh 52 | tim10-1 conf 57 | tim10 confirm 52 | tim23-1 conf 69 | Rh123 counter 88
Oc1c(C(c2ccccc2)N2CCOCC2)ccc2ccccc12 (stereo unspecified)	none (no result: tim10-1 inh, TIM10 inh, Mdm2 MdmX PPI, tim23-1 inh)
CC1=C2CCCC[C@@]23C2C(=O)N(C)C(=O)[C@@H]2ON3OC1 (stereo partly specified)	none (no result: tim10-1 inh, TIM10 inh, Mdm2 MdmX PPI, tim23-1 inh)
O=C(NCCCSc1ccccc1)c1cc(Cl)ccc1O	MPTP block 82, tim10-1 inh 47 | tim10-1 conf inactive | Rh123 counter 83
O=C(Nc1cc(Sc2nc3ccccc3s2)cc([N+](=O)[O-])c1)c1ccccc1F	none
Cc1c(C(=O)Nc2nonc2-c2ccc(F)cc2)oc2ccc(F)cc12	MPTP block 81, tim10-1 inh 44, Mdm2 MdmX PPI 86 | tim10-1 conf inactive | Mdm2 MdmX conf 76 | FLuc counter 52 | Rh123 counter 84
CS(=O)(=O)c1nc(-c2ccc(F)cc2)cc(C(F)(F)F)n1	none (no result: tim10-1 inh, TIM10 inh, Mdm2 MdmX PPI, tim23-1 inh)
COc1cc(OC)cc(C(=O)NNC(=O)c2ccccc2Br)c1	none
CCCCCCC(C)NC(=S)Nc1cc(S(=O)(=O)N(C)C)ccc1C (stereo unspecified)	MPTP block 64, tim10-1 inh 41 | tim10-1 conf inactive | Rh123 counter 79
O=C(Nc1ccccc1)c1cc(C2CCCCN2S(=O)(=O)c2ccc(F)cc2F)on1 (stereo unspecified)	none (no result: tim10-1 inh, TIM10 inh, Mdm2 MdmX PPI, tim23-1 inh)
COC(=O)C[C@H]1CC[C@@H](NS(=O)(=O)c2ccccc2)[C@@H](CO)O1	none (no result: tim10-1 inh, TIM10 inh, Mdm2 MdmX PPI, tim23-1 inh)
OC[C@H]1O[C@@H](c2nc3ccc(-c4nc(-c5cccs5)no4)cc3[nH]2)C[C@@H]1O	none (no result: tim10-1 inh, TIM10 inh, Mdm2 MdmX PPI, tim23-1 inh)
CC(=O)c1ccc(N2CCC(c3cc(-c4ccc(Cl)cc4Cl)n[nH]3)CC2)c([N+](=O)[O-])c1	MPTP block 74, tim10-1 inh 44, Mdm2 MdmX PPI 52 | tim10-1 conf inactive | Mdm2 MdmX conf inactive | Rh123 counter 68
COc1cc(OC)c(NC(=S)Nc2cc(Cl)cc(Cl)c2)cc1Cl	MPTP block 104, tim10-1 inh 54, TIM10 inh 41, tim23-1 inh 54 | tim10-1 conf 53 | tim10 confirm inactive | tim23-1 conf 58 | Rh123 counter 84
COc1ccc(C(CNC(=O)c2oc3ccccc3c2C)N2CCCC2)cc1 (stereo unspecified)	none
O=C(/C(=C\c1ccccc1)c1nc2ccccc2[nH]1)c1ccc(Cl)cc1	MPTP block 75, tim10-1 inh 43, Mdm2 MdmX PPI 100, tim23-1 inh 51 | tim10-1 conf 34 | tim23-1 conf 62 | Mdm2 MdmX conf inactive | Rh123 counter 75
O=C(NCC1CCN(Cc2ccccc2)CC1)[C@H]1O[C@@H](n2ccc(=O)[nH]c2=O)[C@H](O)[C@@H]1O	none (no result: tim10-1 inh, TIM10 inh, Mdm2 MdmX PPI, tim23-1 inh)
CC1(C(=O)NS(C)(=O)=O)CCN1C(=O)C/C=C/c1ccccc1 (stereo unspecified)	none (no result: tim10-1 inh, TIM10 inh, Mdm2 MdmX PPI, tim23-1 inh)
